Experimental data reported in PubChem BioAssay AID1159580 (chemical genetic matrix, 2015).
Where “and” joins values, the source holds several entries; their conditions need not be identical. Identical values can stand only once. Out of some 5,500 compounds screened, about 2,000 (36%) were called active. Inconclusive results (about 18%) are left out. Cut-off read from the data, not from the text of the source: active = normalized growth mostly below about 0.91 (no sharp cut-off); inconclusive = no clear call, values can overlap the other calls; inactive = mostly above about 0.92. The list shows a part of the results. Where a SMILES comes first, the peptide text is derived from it. The star is where a group is joined. For = O=C*

Assay: chemical genetic growth profiling, strain panel (AID 1159580);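 note: tested at 20 µM; growth read once vehicle control cultures reached saturation at 30 °C; 1 = growth at the plate median or of vehicle wells; lower values mean less growth of the strain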
Conditions: growth OD

Measured: normalized growth

CSCCC(NC=O)C(=O)NC(Cc1ccccc1)C(=O)O (stereo not drawn) (For-Met-Phe-OH; configuration not given here)
inactive: S. cerevisiae deletion strains, locus YAL013W, strain DEP1, active compounds read low 1.02 | S. cerevisiae deletion strains, locus YBR021W, strain FUR4, active compounds read low 1.04 | S. cerevisiae deletion strains, locus YBR229C, strain ROT2, active compounds read low 1.01 | S. cerevisiae deletion strains, locus YCL029C, strain bik1, active compounds read low 1.03 | S. cerevisiae deletion strains, locus YDL035C, strain GPR1, active compounds read low 1.03 | S. cerevisiae deletion strains, locus YDL074C, strain BRE1, active compounds read low 1.02 | S. cerevisiae deletion strains, locus YDL101C, strain DUN1, active compounds read low 1.01 | S. cerevisiae deletion strains, locus YDL134C, strain PPH21, active compounds read low 1.03 | S. cerevisiae deletion strains, locus YDL185W, strain tfp1, active compounds read low 1.02 | S. cerevisiae deletion strains, locus YDL192W, strain arf1, active compounds read low 1.02 | S. cerevisiae deletion strains, locus YDR101C, strain arx1, active compounds read low 0.998 | S. cerevisiae deletion strains, locus YDR150W, strain NUM1, active compounds read low 1.01 | S. cerevisiae deletion strains, locus YDR162C, strain NBP2, active compounds read low 1.01 | S. cerevisiae deletion strains, locus YDR318W, strain mcm21, active compounds read low 1.02 | S. cerevisiae deletion strains, locus YDR388W, active compounds read low 1.02 | S. cerevisiae deletion strains, locus YDR502C, strain sam2, active compounds read low 1.01 | S. cerevisiae deletion strains, locus YEL061C, strain CIN8, active compounds read low 1.01 | S. cerevisiae deletion strains, locus YER110C, active compounds read low 1.02 | S. cerevisiae deletion strains, locus YER155C, strain BEM2, active compounds read low 1 | S. cerevisiae deletion strains, locus YER167W, strain BCK2, active compounds read low 1 | S. cerevisiae deletion strains, locus YGL078C, strain dbp3, active compounds read low 1.01 | S. cerevisiae deletion strains, locus YGL086W, strain mad1, active compounds read low 1 | S. cerevisiae deletion strains, locus YGL248W, strain PDE1, active compounds read low 1 | S. cerevisiae deletion strains, locus YGR135W, strain pre9, active compounds read low 1.02 | S. cerevisiae deletion strains, locus YGR229C, strain SMI1, active compounds read low 1.02 | S. cerevisiae deletion strains, locus YGR252W, strain gcn5, active compounds read low 1.03 | S. cerevisiae deletion strains, locus YHR030C, strain SLT2, active compounds read low 1.01 and 1.07 | S. cerevisiae deletion strains, locus YHR079C, strain IRE1 (second series), active compounds read low 1.02 | S. cerevisiae deletion strains, locus YHR079C, strain IRE1, active compounds read low 1.04 | S. cerevisiae deletion strains, locus YHR094C, strain hxt1, active compounds read low 1.02 | S. cerevisiae deletion strains, locus YHR129C, strain ARP1, active compounds read low 1 | S. cerevisiae deletion strains, locus YHR200W, strain rpn10, active compounds read low 1.03 | S. cerevisiae deletion strains, locus YIL066C, strain RNR3, active compounds read low 1.01 | S. cerevisiae deletion strains, locus YIL073C, strain SPO22, active compounds read low 1.08 | S. cerevisiae deletion strains, locus YIL125W, strain kgd1, active compounds read low 1.01 | S. cerevisiae deletion strains, locus YIR030C, strain dcg1, active compounds read low 1.01 | S. cerevisiae deletion strains, locus YJL095W, strain BCK1, active compounds read low 1 and 1.06 | S. cerevisiae deletion strains, locus YJL134W, strain LCB3, active compounds read low 1 | S. cerevisiae deletion strains, locus YJL168C, strain set2, active compounds read low 1.01 | S. cerevisiae deletion strains, locus YJL187C, strain SWE1 (second series), active compounds read low 1.01 | S. cerevisiae deletion strains, locus YJR043C, strain POL32, active compounds read low 1.01 | S. cerevisiae deletion strains, locus YJR066W, strain TOR1, active compounds read low 1.01 | S. cerevisiae deletion strains, locus YKL009W, strain mrt4, active compounds read low 1.02 | S. cerevisiae deletion strains, locus YKL068W, active compounds read low 1.01 | S. cerevisiae deletion strains, locus YKL085W, strain MDH1 (second series), active compounds read low 1.01 | S. cerevisiae deletion strains, locus YKL085W, strain MDH1, active compounds read low 1.01 | S. cerevisiae deletion strains, locus YKL190W, strain CNB1, active compounds read low 1.01 | S. cerevisiae deletion strains, locus YKR001C, strain vps1, active compounds read low 1.02 | S. cerevisiae deletion strains, locus YLR039C, strain RIC1, active compounds read low 1.06 | S. cerevisiae deletion strains, locus YLR058C, strain SHM2, active compounds read low 1.01 | S. cerevisiae deletion strains, locus YLR102C, strain apc9, active compounds read low 1.02 | S. cerevisiae deletion strains, locus YLR113W, strain HOG1, active compounds read low 0.978 | S. cerevisiae deletion strains, locus YLR262C, strain YPT6, active compounds read low 1.04 | S. cerevisiae deletion strains, locus YLR268W, strain sec22, active compounds read low 1.02 | S. cerevisiae deletion strains, locus YLR330W, strain CHS5, active compounds read low 1.01 | S. cerevisiae deletion strains, locus YLR342W, strain FKS1 (second series), active compounds read low 1.03 | S. cerevisiae deletion strains, locus YLR371W, strain rom2, active compounds read low 1.02 | S. cerevisiae deletion strains, locus YLR418C, strain cdc73, active compounds read low 1.06 | S. cerevisiae deletion strains, locus YML016C, strain PPZ1, active compounds read low 0.999 | S. cerevisiae deletion strains, locus YML032C, strain rad52, active compounds read low 1.02 | S. cerevisiae deletion strains, locus YML124C, strain tub3, active compounds read low 1.01 | S. cerevisiae deletion strains, locus YMR078C, strain ctf18, active compounds read low 1.01 | S. cerevisiae deletion strains, locus YMR223W, strain ubp8, active compounds read low 1.02 | S. cerevisiae deletion strains, locus YMR263W, strain SAP30, active compounds read low 1.01 | S. cerevisiae deletion strains, locus YMR307W, strain GAS1, active compounds read low 1.04 | S. cerevisiae deletion strains, locus YNL067W, strain RPL9B, active compounds read low 1.02 | S. cerevisiae deletion strains, locus YNL128W, strain TEP1, active compounds read low 1.04 | S. cerevisiae deletion strains, locus YNL183C, strain NPR1, active compounds read low 0.989 | S. cerevisiae deletion strains, locus YNL233W, strain BNI4, active compounds read low 1 | S. cerevisiae deletion strains, locus YNL250W, strain rad50, active compounds read low 1.01 | S. cerevisiae deletion strains, locus YNL271C, strain bni1, active compounds read low 1.02 | S. cerevisiae deletion strains, locus YNL298W, strain CLA4, active compounds read low 1.03 | S. cerevisiae deletion strains, locus YNL307C, strain MCK1, active compounds read low 1.03 | S. cerevisiae deletion strains, locus YNL322C, strain KRE1, active compounds read low 1.01 | S. cerevisiae deletion strains, locus YNR052C, strain pop2, active compounds read low 1.02 | S. cerevisiae deletion strains, locus YOL006C, strain TOP1, active compounds read low 0.99 | S. cerevisiae deletion strains, locus YOL012C, strain htz1 0.63 | S. cerevisiae deletion strains, locus YOL147C, strain pex11, active compounds read low 1.03 | S. cerevisiae deletion strains, locus YOR061W, strain CKA2, active compounds read low 1 | S. cerevisiae deletion strains, locus YOR069W, strain VPS5, active compounds read low 1.01 | S. cerevisiae deletion strains, locus YOR136W, strain idh2, active compounds read low 1.02 | S. cerevisiae deletion strains, locus YOR144C, strain elg1, active compounds read low 1.01 | S. cerevisiae deletion strains, locus YOR184W, strain ser1, active compounds read low 1.02 | S. cerevisiae deletion strains, locus YOR231W, strain MKK1, active compounds read low 1.02 | S. cerevisiae deletion strains, locus YOR316C, strain cot1, active compounds read low 1.03 | S. cerevisiae deletion strains, locus YPL055C, strain LGE1, active compounds read low 0.997 | S. cerevisiae deletion strains, locus YPL241C, strain CIN2, active compounds read low 1 | S. cerevisiae deletion strains, locus YPL256C, strain CLN2, active compounds read low 1.07 | S. cerevisiae deletion strains, locus YPR119W, strain clb2, active compounds read low 1.01 | S. cerevisiae deletion strains, locus YPR141C, strain kar3, active compounds read low 1.01 | S. cerevisiae deletion strains, locus YPR163C, strain tif3, active compounds read low 1.01 | S. cerevisiae deletion strains, locus YPR167C, strain met16, active compounds read low 1.03 | S. cerevisiae deletion strains, strain wtn01, active compounds read low 1.04 | S. cerevisiae strains, strain wild type, active compounds read low 1.01
